Source: PubChem BioAssay (Tox21)
Records with an inconclusive call do not appear. Activity calls are given as the source filed them. Unless noted, the call rests on the fitted dose curve; in most records, active means well fitted curve in the direction sought with a large enough effect in the repeat runs; inconclusive means weak or mixed curves; inactive means no such curve, though single readings can be large; an effect the other way counts as inactive or inconclusive.

Legend:
[1] = qHTS assay to identify small molecule agonists of the hypoxia (HIF-1) signaling pathway (AID 1224846; active means well fitted activation curve with a large enough effect in the signal ratio in the repeat runs, not every such curve was filed as active; the % refers to the signal ratio)
In short: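 Compounds from the Tox21 10K library, dissolved in DMSO, are tested for induction of a hypoxia response element–controlled beta-lactamase reporter in ME-180 cells. Exposure lasts 17 hrs at 37C after a 5 hr settling period, followed by CCF4-AM FRET substrate.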

[2] = qHTS assay to identify small molecule agonists of H2AX - cell viability counter screen (AID 1224847; calls by dose curve; further: nearly all actives have a fitted effect of over 30% in size; further: potency means the concentration at half of the fitted maximal effect)
In short: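 Viability of CHO-K1 (wild type) cells after 3 hr compound exposure was measured by CellTiter-Glo luminescence.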

[3] = qHTS assay to identify small molecule antagonists of the estrogen related receptor (ERR) signaling pathway from Tox21 library (AID 1224848); further: nearly all actives have a fitted effect of over 50% in size
In short: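 Compounds dissolved in DMSO are pin-transferred onto ERR reporter cells (2,000 per well) that have settled for 6 h at 37 C. Plates then incubate 18 h at 37 C before ONE-Glo luciferase reagent and a luminescence read 30 min later.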

[4] = qHTS assay to identify small molecule agonists of the estrogen related receptor (ERR) signaling pathway from Tox21 library (AID 1224849; calls by dose curve; further: nearly all actives have a fitted effect of over 15% in size); conditions: ERR reporter cell line, ONE-Glo luciferase, 18 h; at 92.4 µM (top of the series) unless noted
In short: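 Cells carrying the ERR reporter were plated and allowed to settle for 6 h, exposed to library compounds for 18 h at 37 C, then lysed with ONE-Glo and luminescence measured.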

[5] = qHTS RealTime-Glo MT Cell Viability Assay in HepG2 cells - 24 hour (AID 1224867); further: nearly all actives have a fitted effect of over 50% in size
In short: (§1)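 qHTS, HepG2, 600 cells/well, RealTime-Glo (NanoLuc + prosubstrate) added with cells; 5 h preincubation; DMSO compound addition; 37 C; luminescence at 0/8/16/24/32/40 h.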

[6] = qHTS RealTime-Glo MT Cell Viability Assay in HEK293 cells - 32 hour (AID 1224868); further: top concentration of the series differs between compounds; nearly all actives have a fitted effect of over 50% in size
In short: (§2)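 Assay medium contained NanoLuc luciferase plus cell-permeant prosubstrate, added with HEK293 cells at 600 cells/well. After 5 h at 37 C/5% CO2 compounds were added; plates stayed at 37 C for 40 h with serial luminescence reads.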

[7] = A CellTox Green Cytotoxicity Assay to monitor cytotoxicity in HEK293 cells - 0 hour (AID 1224869); further: nearly all actives have a fitted effect of over 50% in size
In short: (§3)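 Cells (HEK293, 600/well) and dye reagent are dispensed together. After 5 h at 37 C, 23 nL compound is pinned in. Plates stay at 37 C for 40 h with fluorescence read at 0h, 8h, 16h, 24h, 32h and 40h.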

[8] = qHTS RealTime-Glo MT Cell Viability Assay in HepG2 cells - 40 hour (AID 1224870); further: nearly all actives have a fitted effect of over 50% in size
In short: (§4)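 HepG2 cells (600/well) mixed with RealTime-Glo MT reagent, settled 5 h at 37 C/5% CO2 before compound addition. Nonlytic NanoLuc luminescence from viable-cell prosubstrate reduction read repeatedly during 40 h treatment at 37 C.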

[9] = A CellTox Green Cytotoxicity Assay to monitor cytotoxicity in HEK293 cells - 40 hour (AID 1224871); further: nearly all actives have a fitted effect of over 45% in size
In short: as §3

[10] = qHTS RealTime-Glo MT Cell Viability Assay in HEK293 cells - 16 hour (AID 1224872)
In short: as §2

[11] = qHTS RealTime-Glo MT Cell Viability Assay in HepG2 cells - 8 hour (AID 1224873); further: nearly all actives have a fitted effect of over 55% in size
In short: as §4

[12] = qHTS RealTime-Glo MT Cell Viability Assay in HEK293 cells - 40 hour (AID 1224874); conditions: RealTime-Glo luminescence; max response: active compounds read low; further: nearly all actives have a fitted effect of over 50% in size
In short: (§5)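 Real-time viability in HEK293: signal arises when living cells convert a prosubstrate for NanoLuc in the medium, so luminescence tracks viable cell number. Compound (23 nL, DMSO) added 5 h post-seeding; kinetic reads at 0–40 h, 37 C.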

[13] = A CellTox Green Cytotoxicity Assay to monitor cytotoxicity in HEK293 cells - 24 hour (AID 1224875); further: nearly all actives have a fitted effect of over 45% in size
In short: as §3

[14] = A CellTox Green Cytotoxicity Assay to monitor cytotoxicity in HepG2 cells - 16 hour (AID 1224876); further: nearly all actives have a fitted effect of over 45% in size
In short: (§6)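 Cells and non-lytic dye reagent are dispensed together (600 HepG2 cells/well) and incubated 5 h before DMSO compound transfer. Kinetic fluorescence is then recorded in the same wells during 40 h at 37 C.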

[15] = qHTS RealTime-Glo MT Cell Viability Assay in HepG2 cells - 32 hour (AID 1224877); further: nearly all actives have a fitted effect of over 55% in size
In short: as §1

[16] = A CellTox Green Cytotoxicity Assay to monitor cytotoxicity in HepG2 cells - 24 hour (AID 1224878); further: nearly all actives have a fitted effect of over 45% in size
In short: as §6

[17] = A CellTox Green Cytotoxicity Assay to monitor cytotoxicity in HepG2 cells - 40 hour (AID 1224879); further: nearly all actives have a fitted effect of over 40% in size
In short: as §6

[18] = qHTS RealTime-Glo MT Cell Viability Assay in HEK293 cells - 0 hour (AID 1224880)
In short: as §5

[19] = A CellTox Green Cytotoxicity Assay to monitor cytotoxicity in HEK293 cells - 32 hour (AID 1224881); further: nearly all actives have a fitted effect of over 40% in size
In short: as §3

[20] = A CellTox Green Cytotoxicity Assay to monitor cytotoxicity in HepG2 cells - 0 hour (AID 1224882); further: nearly all actives have a fitted effect of over 35% in size
In short: as §6
On the % scale 0 is the no-effect control and ±100 the full control effect.

N#CCc1ccc(Cl)cc1
inactive: outcome [1] | Potency [2] | Potency [3] | activity change, positive = activation [4] 1.98% | Potency [5] | Potency [6] | Potency [7] | Potency [8] | Potency [9] | Potency [10] | Potency [11] | max response [12] 1.31% | Potency [13] | Potency [14] | Potency [15] | Potency [16] | Potency [17] | Potency [18] | Potency [19] | Potency [20]

COP(N)(=S)OC
inactive: outcome [1] | Potency [2] | Potency [3] | activity change, positive = activation [4] 3.3% | Potency [5] | Potency [6] | Potency [7] | Potency [8] | Potency [10] | Potency [11] | max response [12] 0.707% | Potency [14] | Potency [15] | Potency [16] | Potency [17] | Potency [18] | Potency [19] | Potency [20]

Cc1ccc(CCl)cc1
inactive: outcome [1] | Potency [2] | Potency [3] | activity change, positive = activation [4] -1.8% | Potency [6] | Potency [7] | Potency [8] | Potency [9] | Potency [10] | Potency [11] | max response [12] 2.72% | Potency [13] | Potency [14] | Potency [15] | Potency [16] | Potency [17] | Potency [18] | Potency [19] | Potency [20]

BrCBr
inactive: outcome [1] | Potency [2] | Potency [5] | Potency [6] | Potency [7] | Potency [8] | Potency [9] | Potency [10] | Potency [11] | Potency [13] | Potency [14] | Potency [15] | Potency [16] | Potency [17] | Potency [18] | Potency [19] | Potency [20]

CCCCCCCCCCBr
inactive: outcome [1] | Potency [2] | Potency [3] | activity change, positive = activation [4] 1.61% | Potency [6] | Potency [7] | Potency [8] | Potency [9] | Potency [10] | Potency [11] | max response [12] -10.6% | Potency [13] | Potency [14] | Potency [15] | Potency [16] | Potency [17] | Potency [18] | Potency [19] | Potency [20]

CC(=O)c1ccc(-c2ccccc2)cc1
inactive: outcome [1] | Potency [2] | Potency [5] | Potency [6] | Potency [7] | Potency [8] | Potency [9] | Potency [10] | Potency [11] | max response [12] -11.1% | Potency [14] | Potency [15] | Potency [16] | Potency [17] | Potency [18] | Potency [19] | Potency [20]

Nc1ccc(Cl)cc1C(=O)c1ccccc1
active: Potency [2] 101 µM
inactive: outcome [1] | Potency [3] | activity change, positive = activation [4] 3.06% | Potency [5] | Potency [7] | Potency [8] | Potency [14] | Potency [16] | Potency [17] | Potency [18]
